Sampled rows, rich in hits. Any-hit rate of the full collection: about 9.9%.
HPGD inh – qHTS Assay for Inhibitors of HPGD (15-Hydroxyprostaglandin Dehydrogenase) | Potency, µM, most hits filed as inhibitors | 15-hydroxyprostaglandin dehydrogenase [NAD(+)] (Homo sapiens), P15428 | 150,000 tested, 4.3% active | AID 894, 2007 | purified HPGD, NADH fluorescence kinetic, PGE2 substrate
Target sequence (P15428 whole entry, looked up): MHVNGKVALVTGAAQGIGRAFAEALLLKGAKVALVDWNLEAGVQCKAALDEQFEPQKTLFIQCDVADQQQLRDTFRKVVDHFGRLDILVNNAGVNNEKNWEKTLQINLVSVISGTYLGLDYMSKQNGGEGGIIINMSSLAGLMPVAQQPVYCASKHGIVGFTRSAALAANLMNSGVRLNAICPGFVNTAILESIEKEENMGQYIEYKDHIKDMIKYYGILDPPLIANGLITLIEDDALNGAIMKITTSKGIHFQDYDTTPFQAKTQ
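20 nM HPGD preincubated 15 min at room temperature with compound in 50 mM Tris-HCl pH 8, 0.01% Tween 20. Started with 1 mM NAD+ and 30 uM prostaglandin E2; NADH fluorescence (360/450 nm) read 5 times over 30-s intervals, last minus first.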
Tau fibril FP – qHTS for Inhibitors of Tau Fibril Formation, Fluorescence Polarization | Potency, µM (titrated, usually from 57.7 µM), usual class: inhibitors | 280,000 tested, 0.39% active | AID 1468, 2008 | Microtubule-associated protein tau (Homo sapiens), P10636 | K18 P301L tau heparin fibrillization, Alexa594 FP, 6 h; active = well fitted curve in the direction sought with a large enough effect; inconclusive = small, poorly fitted or top-dose-only effect, or another doubt; inactive = no such curve, though single readings can be large; an effect the other way counts as inactive or inconclusive; note: nearly all actives have a fitted effect of over 55% in size
Target sequence (P10636 561-689 P618L limits assumed): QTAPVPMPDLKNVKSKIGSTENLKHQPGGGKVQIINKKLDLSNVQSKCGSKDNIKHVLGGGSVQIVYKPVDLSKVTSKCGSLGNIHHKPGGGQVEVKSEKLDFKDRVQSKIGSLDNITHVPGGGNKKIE
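Steps: dispense K18 P301L tau (15 uM plus 0.24 uM Alexa 594 tracer, final) in pH 7 sodium acetate; add compound; add heparin (20 uM final); incubate 6 hr, 37 C; add ThT (30 uM final); after 1 hr ambient, read FP.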
JMJD2E inh – qHTS Assay for Inhibitors of Human Jumonji Domain Containing 2E (JMJD2E); Lysine-specific demethylase 4E (Homo sapiens), B2RXH2; JMJD2E catalytic domain, FDH-coupled NADH fluorescence (FDH is formaldehyde dehydrogenase); Potency, µM (titrated, usually from 57.1 µM), actives largely listed as inhibitors; 230,000 tested, 1.6% active; AID 2147, 2009; note: nearly all actives have a fitted effect of over 50% in size
ALDH1A1 block – qHTS Assay for Inhibitors of Aldehyde Dehydrogenase 1 (ALDH1A1); Purified ALDH1A1, NADH fluorescence, propionaldehyde substrate; Potency, µM (doses to about 75.3 µM), hits mostly inhibitors; 220,000 tested, 7.3% active; AID 1030, 2008
Tau fluor cs – Counterscreen qHTS for Inhibitors of Tau Fibril Formation, Fluorescence Polarization; tau K18 P301L Alexa594 fluorescence, heparin fibrillization; Potency, µM (top dose mostly 57.7 µM); 280,000 tested, 0.93% active; active = well fitted curve in the direction sought with a large enough effect; inconclusive = small, poorly fitted or top-dose-only effect, or another doubt; inactive = no such curve, though single readings can be large; an effect the other way counts as inactive or inconclusive; note: nearly all actives have a fitted effect of over 55% in size
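Human tau K18 P301L (15 uM unlabeled, 0.24 uM Alexa 594-labeled) in 100 mM sodium acetate pH 7 with 20 uM heparin, 6 hr at 37 C. ThT 30 uM added, 1 hr ambient; Alexa 594 FP and total fluorescence read at 555/632 nm.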
Tau fibril ThT – qHTS for Inhibitors of Tau Fibril Formation, Thioflavin T Binding | Microtubule-associated protein tau (Homo sapiens), P10636 | 270,000 tested, 2.1% active | recombinant tau K18 P301L (four-repeat tau fragment), heparin-induced fibrillization, ThT fluorescence | AID 1460, 2008 | Potency, µM (series often up to 57.4 µM), hits mostly inhibitors; active = well fitted curve in the direction sought with a large enough effect; inconclusive = small, poorly fitted or top-dose-only effect, or another doubt; inactive = no such curve, though single readings can be large; an effect the other way counts as inactive or inconclusive; note: nearly all actives have a fitted effect of over 55% in size
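K18 P301L tau (15 uM + 0.24 uM Alexa 594-tagged), heparin 20 uM, NaOAc pH 7, 6 h 37 C; ThT 30 uM, 1 h RT, ex 450/em 510 nm.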
Of the large screens only hits and unclear results are named; the others gave an inactive call; [ ] = remark or other dose. Unless noted, calls come from the whole dose curve; as a rule, active = well fitted inhibition curve with a large enough effect (not every such curve was filed as active); inconclusive = small, poorly fitted or top-dose-only effect, or another doubt; inactive = no such curve, though single readings can be large or run the other way.

C[C@H](N[C@@H](C)COc1ccccc1)[C@H](O)c1ccc(O)cc1	none (no result: Tau fibril FP, Tau fluor cs, Tau fibril ThT)
O=C(COC(=O)c1ccc([N+](=O)[O-])o1)c1ccccc1	ALDH1A1 block inconclusive
Cc1ccc(NS(=O)(=O)c2ccc(Cl)s2)cc1S(=O)(=O)N(C)C	ALDH1A1 block 3.2µM
O=C(Cn1cc(S(=O)(=O)N2CCN(c3ccccc3F)CC2)c2ccccc2c1=O)NCCCN1CCCCCC1	Tau fibril ThT inconclusive (no result: HPGD inh)
O=C(Nc1cccc(O)c1)c1cc(S(=O)(=O)N2CCCC2)ccc1Cl	ALDH1A1 block 5µM
CCCCN(CCCC)S(=O)(=O)c1ccc(NC(=O)CN2CCOCC2)cc1	ALDH1A1 block 13µM
CC1CCCN(C(=O)CCc2ccccc2)C1 (stereo not given)	HPGD inh 4.5µM
COc1ccc(OC)c(NC(=O)Cn2ccn(-c3ccc(OC)c(OC)c3)c(=O)c2=O)c1	none (no result: HPGD inh, JMJD2E inh, ALDH1A1 block)
CC(C)NC1=C(Cl)C(=O)c2ccccc2C1=O	HPGD inh inconclusive, Tau fibril FP inconclusive, JMJD2E inh inconclusive, ALDH1A1 block inconclusive, Tau fibril ThT 25µM
S=c1[nH]nc(-c2cc(-c3ccco3)[nH]n2)n1-c1ccccc1	HPGD inh 20µM, JMJD2E inh inconclusive, ALDH1A1 block inconclusive
Cc1ccc(-c2nc3ccccc3c(=O)n2NC(=O)c2cccs2)cc1	ALDH1A1 block inconclusive
COc1cccc([C@@H]2Oc3ccc(OC)cc3/C(=N/O[C@@H](C)c3cc(-c4c(C)cc(C)cc4C)no3)[C@@H]2O)c1	none (no result: HPGD inh, JMJD2E inh)
Oc1c(Cl)cc(Cl)cc1/C=C/c1ccc2cccc(O)c2n1	Tau fluor cs inconclusive, Tau fibril ThT inconclusive (no result: HPGD inh)
Cn1cnc([N+](=O)[O-])c1Nc1ccc(O)cc1	ALDH1A1 block 25µM, Tau fibril ThT inconclusive (no result: HPGD inh)
Cc1ccc2[nH]c(=O)c(CN(Cc3nnnn3Cc3ccccc3)C3CCCC3)cc2c1	JMJD2E inh inconclusive, ALDH1A1 block 20µM, Tau fibril ThT inconclusive
O=C(Nc1ccccc1)C1=C[C@H](c2ccc(Br)cc2)C[C@H](OCc2ccc(CO)cc2)O1	none (no result: HPGD inh)
CC(C)COc1ccc(C(=O)CCN2CCCCC2)cc1	ALDH1A1 block 0.1µM, Tau fibril ThT inconclusive
CCCn1c(=O)c2sccc2n2c(CCCC(=O)N3CCN(c4ccccc4OC)CC3)nnc12	none (no result: HPGD inh, JMJD2E inh, ALDH1A1 block)
COc1ccc(C(=O)C(c2ccccc2)N2CCOCC2)cc1 (stereo not given)	none
COc1ccc(CC(=O)NNC(=S)Nc2ccccc2)cc1Br	ALDH1A1 block inconclusive
CN(C)c1ccc(C(CNS(=O)(=O)c2ccc(F)cc2)c2c[nH]c3ccccc23)cc1 (stereo not given)	ALDH1A1 block inconclusive, Tau fluor cs 11µM[quencher]
O=C(NCCN1C(=O)C2C3C=CC(C3)C2C1=O)Nc1cccnc1 (stereo not given)	none
CCCN1C(=S)SC(C)(C)C1/[N+]([O-])=C/c1ccc(S(=O)(=O)NC)cc1 (stereo not given)	JMJD2E inh inconclusive (no result: HPGD inh)
CN(C)S(=O)(=O)c1cccc(NS(=O)(=O)c2ccc(Cl)s2)c1	ALDH1A1 block inconclusive
COC(=O)Nc1ccc(S(=O)(=O)N2c3ccccc3CCC2C)cc1 (stereo not given)	Tau fluor cs inconclusive
COc1ccc(/C=N\Nc2ccc([N+](=O)[O-])cc2[N+](=O)[O-])c(C(=O)O)c1OC	JMJD2E inh inconclusive, ALDH1A1 block inconclusive, Tau fibril ThT 14µM (no result: HPGD inh)
Cc1ccc(S(=O)(=O)NCCc2ccccc2)cc1	none
CN(Cc1ccc(Cl)s1)C(=O)CCl	ALDH1A1 block 0.35µM (no result: HPGD inh)
O=C(CN1CCOCCOCCN(CC(=O)Nc2ccccc2)CCOCC1)Nc1ccccc1	ALDH1A1 block 22µM (no result: HPGD inh)
Cc1ccc(C)n1-c1ccc(N(C)C)cc1	Tau fibril FP inconclusive, JMJD2E inh 16µM, ALDH1A1 block inconclusive, Tau fluor cs inconclusive, Tau fibril ThT 13µM (no result: HPGD inh)
